Screens deposited in PubChem by several laboratories.
Hsp70 act: Hsp70 transcriptional activators, primary screen, cell-based, HeLa, Hsp70 promoter luciferase, luminescence, 10 µM | HeLa Hsp70 promoter luciferase reporter; scaled: vehicle 0, proteasome-inhibitor control 100% | activation, % at 10 µM | hit rate 0.04% among 200,000;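 active means activation above the mean across all tested compounds plus 3 SD, cutoff set per campaign, cut at about 5.5% in these data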;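 further: 100% = MG132 at 30 µM as the positive control and 0% = DMSO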
APP 5UTR inh: inhibitors of APP translation via 5'UTR reporter, primary screen, APP 5'UTR luciferase, SH-SY5Y cells. inhibition, % at 2 µM. AID 1285, 2008. SH-SY5Y APP 5'UTR-luciferase reporter, luminescence. hit rate 0.82% among 190,000;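 active means inhibition above a set limit, derived from the sample mean plus 3 SD, cut at about 45% in these data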
Wee1 degr inh: Wee1 degradation inhibitors, primary screen, cell-based, HeLa, Wee1K328M-luciferase, luminescence; HeLa Luc-Wee1K328M stability; 100% = proteasome inhibitor MG132 effect; hit rate 1.2% among 220,000; Wee1-like protein kinase (Homo sapiens), P30291; AID 1321, 2008; reporter increase, % at 5 µM;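 active means activation above the mean of all tested compounds plus 3 SD, set per screening run, cut at about 8.8% in these data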;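 further: cells exposed to compound for 20 h before luminescence read; 0% = DMSO alone and 100% = MG132 at 30 µM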
Target sequence (P30291 whole entry K328M): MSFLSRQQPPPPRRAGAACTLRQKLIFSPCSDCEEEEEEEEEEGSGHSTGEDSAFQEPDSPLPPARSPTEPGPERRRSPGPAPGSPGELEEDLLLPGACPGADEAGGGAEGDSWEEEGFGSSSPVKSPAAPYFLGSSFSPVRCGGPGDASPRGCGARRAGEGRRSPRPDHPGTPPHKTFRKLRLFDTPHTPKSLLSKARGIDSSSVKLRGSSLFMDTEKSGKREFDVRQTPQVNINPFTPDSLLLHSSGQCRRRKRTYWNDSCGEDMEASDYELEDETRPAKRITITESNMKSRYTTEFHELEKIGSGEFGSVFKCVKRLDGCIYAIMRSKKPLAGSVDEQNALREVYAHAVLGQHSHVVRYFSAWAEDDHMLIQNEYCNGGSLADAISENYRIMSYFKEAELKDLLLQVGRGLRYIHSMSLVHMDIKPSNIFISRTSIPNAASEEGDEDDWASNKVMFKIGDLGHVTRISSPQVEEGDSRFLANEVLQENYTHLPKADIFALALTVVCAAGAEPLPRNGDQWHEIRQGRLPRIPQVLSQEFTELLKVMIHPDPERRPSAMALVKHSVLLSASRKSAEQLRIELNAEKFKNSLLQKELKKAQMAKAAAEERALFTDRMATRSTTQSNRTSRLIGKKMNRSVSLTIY
NF-kB expr up: activators of NF-kB expression in neurons, primary screen, cell-based, HTS | human neuronal cells, NF-kB reporter expression; active compounds read high | fold change at 12.5 µM | hit rate 1.6% among 190,000; in the data active means fold change above about 3.3
APP 5'UTR act: activators of APP 5'UTR luciferase reporter, primary screen, SH-SY5Y cells | SH-SY5Y APP 5'UTR luciferase reporter, luminescence; zero percent = DMSO vehicle wells | activation, % at 2 µM | hit rate 1% among 190,000 | AID 1276, 2008;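 active means activation above a set limit, based on mean plus 3 SD of controls, cut at about 140% in these data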
STAT1 activator: STAT1 signaling activators, primary screen, cell-based, HTS, luciferase reporter; NIH 3T3 STAT1-luciferase reporter, IFN-gamma, luminescence; 100% = IFN-gamma alone, no compound; hit rate 2.6% among 200,000; activation (% of control), % at 5.5 µM; AID 932, 2007;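 active means activation above the screen-wide mean activation plus 3 SD, cut at about 130% in these data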;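 further: raw ratio to IFN-gamma control signal so 100% means no change and 0% no light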
Wee1 stab conf: Wee1 degradation inhibitors, confirmation, cell-based, HeLa, Wee1K328M-luciferase, luminescence, triplicate | AID 1410, 2008 | HeLa Luc-Wee1K328M degradation; vehicle 0%, proteasome-blocked wells 100% | shares compounds with Wee1 degr inh | activation, % at 5 µM | hit rate 4% among 1,100; in the data active means activation above about 8.9%
* marks the source's active call; other numbers are inactive results; . = no result shown. Sampled rows, rich in hits. Any-hit rate of the full collection: about 4.8%.

SMILES | Hsp70 act | APP 5UTR inh | Wee1 degr inh | NF-kB expr up | APP 5'UTR act | STAT1 activator | Wee1 stab conf
CCOC(=O)c1c(C)[nH]c(C(=O)N/N=C\c2ccccc2O)c1C | 0 | 67* | 12* | 2.8 | -67 | 108 | 9
O=C(CCNS(=O)(=O)c1cccs1)N1CCc2ccccc2C1 | 0 | -14 | 19* | 1.5 | 14 | 119 | 1
CCc1[nH]nc2c1C1(CCN(C(=O)OCc3ccccc3)CC1)C(C#N)=C(N)O2 | 0 | -5 | 16* | 0.92 | 5 | 98 | 2
COc1ccc(NC(=O)c2cc3nc(-c4ccccc4)cc(-c4ccccc4)n3n2)c(OC)c1 | 0 | 3 | 1 | 0.92 | -3 | 100 | .
CCOCCCNC(=S)Nc1ccc(S(N)(=O)=O)cc1 | 0 | 4 | 13* | 1.2 | -4 | 97 | 2
CC1(C)c2ccccc2-n2c1cc1oc(=O)cc(O)c1c2=O | . | . | 15* | . | . | . | 2
CCc1ccc(/C=C2\Oc3ccc(C(=O)OC)cc3C2=O)cc1 | 0 | -7 | -4 | 1.6 | 7 | 111 | .
CCOC(=O)N1CCN(C(=O)CSc2nc3ccccc3c(=O)n2-c2ccccc2)CC1 | 0 | 21 | 11* | 0.38 | -21 | 93 | 4
COc1ccc(CNC(=O)CCC(=O)N2CCN(S(=O)(=O)c3ccc(Cl)cc3)CC2)cc1 | 0 | -15 | 6 | 0.99 | 15 | 100 | .
C1CCC(c2nn3c(-c4n[nH]c5c4CCC5)nnc3s2)CC1 | 1 | 11 | -2 | 0.83 | -11 | 102 | .
Cc1nc2ccccc2c2c1C(=O)N(c1cccc(C(=O)O)c1)C2=O | 0 | -17 | -3 | 1.1 | 17 | 97 | .
COc1ccc(NC(=S)c2ccc(N(C)C)cc2)cc1 | 0 | -135 | 13* | 2.8 | 135* | 149* | 0
CCOC(=O)Cn1nc(-c2ccc(Cl)cc2)cc1N | 0 | -12 | 1 | 1.3 | 12 | 115 | .
COc1ccc(-c2nc(-c3cccs3)no2)cc1 | . | . | -1 | . | . | . | .
COCCn1c(SCC(=O)Nc2ccc(F)cc2)nc2c(oc3ccccc32)c1=O | 0 | 9 | 11* | 1.1 | -9 | 98 | -2
CCCOc1ccc(/C(O)=C2/C(=O)C(=O)N(CCCn3ccnc3)C2c2ccco2)cc1 (centres undefined) | 0 | -21 | 4 | 1.8 | 21 | 117 | .
Cc1ccc2c(c1)N(C(C)C(=O)NCCc1ccccc1)C(=O)CO2 (centres undefined) | 0 | -14 | 12* | 1.1 | 14 | 101 | 0
Cn1cc(Br)c(C(=O)NC2C3CC4CC(C3)CC2C4)n1 (centres undefined) | 0 | -14 | 12* | 1.1 | 14 | 147* | 0
CCC(C)[C@H](NC(=O)N1CCN(c2cccc(C(F)(F)F)c2)CC1)C(=O)OC (some centres undefined) | 0 | -6 | 12* | 1.2 | 6 | 90 | 3
O=C(Cn1cnc2sc(-c3ccccc3)cc2c1=O)N1CCOCC1 | 0 | 4 | 4 | 1.2 | -4 | 105 | .
O=C(CS(=O)(=O)c1ccccc1)N1CCc2ccccc21 | 0 | -51 | 12* | 2.3 | 51 | 128 | 2
O=C(N/N=C/c1ccc(Cl)cc1)c1cc2c(s1)-c1ccccc1CC2 | 0 | 0 | 26* | 1.1 | 0 | 105 | 6
O=C(NC(=S)Nc1ccc2c(c1)OCCO2)c1cccc2ccccc12 | 0 | -12 | 12* | 1.6 | 12 | 106 | 0
S=c1[nH]nc(Nc2ccc(Cl)cc2)s1 | . | . | 15* | . | . | . | 0
Cc1[nH]n(C(N)=S)c(=O)c1N=Nc1ccc(S(=O)(=O)N2CCCC2)cc1 | 0 | 2 | -1 | 1.1 | -2 | 101 | .
SMILES | Hsp70 act | APP 5UTR inh | Wee1 degr inh | NF-kB expr up | APP 5'UTR act | STAT1 activator | Wee1 stab conf
CCOc1cc(/C=C2\C(=O)ON=C2C)ccc1OCc1ccccc1 | 0 | 15 | 18* | 1.1 | -15 | 103 | 1
CCCCN1C(=O)C2Cc3c([nH]c4ccccc34)CN2C1=S (centres undefined) | 0 | -38 | 4 | 2.8 | 38 | 104 | .
O=C(Cn1cc2c(n1)CCCCC2)NCCCN1CCOCC1 | 0 | 13 | 0 | 1.3 | -13 | 97 | .
CCC(CC)C(=O)c1c[nH]c(C(=O)O)c1 | 0 | -1 | 1 | 1.2 | 1 | 98 | .
CC(=O)Nc1cccc(-c2csc(N)n2)c1 | 0 | 20 | -2 | . | -20 | 101 | .
CC(=O)c1c(C)[nH]c(C(=O)NCc2ccco2)c1C | 0 | -4 | 12* | 1.1 | 4 | 100 | 4
CC(C)(C)c1ccc(/C=N/NC(=S)NCc2ccccc2)cc1 | 0 | -34 | 17* | 1 | 34 | 108 | 0
C=CCn1cc(-c2cccc(Cl)c2)cc(C#N)c1=O | 0 | -4 | -2 | 0.99 | 4 | 98 | .
O=C(NCCCN1CCOCC1)C(=O)N/N=C/c1c(Cl)cccc1Cl | 0 | -2 | 16* | 1 | 1 | 90 | 3
Cc1ccc(N2C(=O)C(Cl)=C(N3CCN(C)CC3)C2=O)c(C)c1 | 0 | -11 | -2 | 1.1 | 11 | 98 | .
CNC(=S)N/N=C/c1ccco1 | . | . | -1 | . | . | . | .
CC(=O)NCCc1nc2cc(NC(=O)c3cccs3)ccc2n1C | 0 | -30 | 1 | 1.7 | 30 | 108 | .
O=C(Nc1ccc(F)cc1F)c1csc(-c2cccs2)n1 | 0 | -109 | 11* | 1.4 | 109 | 135* | 3
CC(Sc1nc(N2CCOCC2)c2c(c1C#N)CC(C)(C)OC2)C(=O)Nc1ccccc1 (centres undefined) | 0 | 0 | -2 | 1 | 0 | 101 | .
COc1ccc(NC(=O)c2ccc(S(=O)(=O)N3CCOCC3)cc2)c(OC)c1 | 0 | 17 | 0 | 1.1 | -17 | 101 | .
Cc1c(NC(=O)C(C)OC(=O)c2cccs2)c(=O)n(-c2ccccc2)n1C (centres undefined) | 0 | -26 | 30* | 1.4 | 26 | 100 | 0
O=c1c(Br)c(N2CCOCC2)cnn1-c1ccccc1 | 0 | -36 | 0 | 1.6 | 36 | 124 | .
Cc1ccsc1/C=C1\CCc2ccccc2C1=O | 0 | -138 | 16* | 3.5* | 138* | 71 | 0
c1ccc(C(c2nnnn2C2CCCC2)N2CCN(c3ccccc3)CC2)cc1 (centres undefined) | 0 | 14 | -2 | 0.97 | -14 | 98 | .
